Source: PubChem
Rows were chosen to be rich in hits. Some 3% of all compounds tested hit in one or more screens of this group.
PTAP TSG101 blk = qHTS Assay for Iinhibitors of HIV-1 Budding by Blocking the Interaction of PTAP/TSG101 | Tumor susceptibility gene 101 protein (Homo sapiens), Q99816 | Fluorescence polarization, FITC-PTAP peptide / Tsg101 binding | Potency, µM (top dose mostly 115 µM), for inactives: at the top dose activity change, negative = inhibition, actives largely listed as inhibitors | 340,000 tested, under 10 active; active = well fitted inhibition curve with a large enough effect in the main read-out, with a control signal flat, not every such curve was filed as active; inconclusive = small, poorly fitted or top-dose-only effect, or effect the other way, or a change in a side signal; inactive = no such curve, though single readings can be large or run the other way; note: % of control where 0% means no effect
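FP read-out: FITC-PTAP peptide, 50 nM final, binding Tsg101 binding domain, 10 uM final; 20 min, r.t.; 10 mM HEPES pH 7.5, 0.15 M NaCl, 0.01% Tween 20, 3 mM EDTA, 0.1 mM TCEP.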
USP1-UAF1 inh = Inhibitors of USP1/UAF1: Primary Screen; Potency, µM (doses to about 57.1 µM), without a hit: at the highest dose activity change, negative = inhibition, hits mostly inhibitors; AID 743255, 2014; recombinant USP1/UAF1, Ub-Rhodamine cleavage fluorescence; 0.23% of 390,000 active; Ubiquitin carboxyl-terminal hydrolase 1 (Homo sapiens), O94782; note: % is set by controls: 0 for no effect and ±100 for the full control effect; nearly all actives have a fitted effect of over 60% in size
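High-throughput fluorogenic screen: 1nM USP1/UAF1 complex, Ub-Rho substrate 150nM final, 50mM HEPES pH 7.8 with 0.5mM EDTA, 0.1 mg/ml BSA, 1mM TCEP and 0.01% Tween-20.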
GCN5L2 inh = qHTS Assay for Inhibitors of GCN5L2; Histone acetyltransferase KAT2A (Homo sapiens), Q92830; GCN5L2 HAT assay, ThioGlo1 CoA-SH fluorescence; Potency, µM (titrated, usually from 58.9 µM), without a hit: top-dose activity change, negative = inhibition, actives largely listed as inhibitors; 0.21% of 390,000 active; note: % is set by controls: 0 for no effect and ±100 for the full control effect
Target sequence (Q92830 whole entry, looked up): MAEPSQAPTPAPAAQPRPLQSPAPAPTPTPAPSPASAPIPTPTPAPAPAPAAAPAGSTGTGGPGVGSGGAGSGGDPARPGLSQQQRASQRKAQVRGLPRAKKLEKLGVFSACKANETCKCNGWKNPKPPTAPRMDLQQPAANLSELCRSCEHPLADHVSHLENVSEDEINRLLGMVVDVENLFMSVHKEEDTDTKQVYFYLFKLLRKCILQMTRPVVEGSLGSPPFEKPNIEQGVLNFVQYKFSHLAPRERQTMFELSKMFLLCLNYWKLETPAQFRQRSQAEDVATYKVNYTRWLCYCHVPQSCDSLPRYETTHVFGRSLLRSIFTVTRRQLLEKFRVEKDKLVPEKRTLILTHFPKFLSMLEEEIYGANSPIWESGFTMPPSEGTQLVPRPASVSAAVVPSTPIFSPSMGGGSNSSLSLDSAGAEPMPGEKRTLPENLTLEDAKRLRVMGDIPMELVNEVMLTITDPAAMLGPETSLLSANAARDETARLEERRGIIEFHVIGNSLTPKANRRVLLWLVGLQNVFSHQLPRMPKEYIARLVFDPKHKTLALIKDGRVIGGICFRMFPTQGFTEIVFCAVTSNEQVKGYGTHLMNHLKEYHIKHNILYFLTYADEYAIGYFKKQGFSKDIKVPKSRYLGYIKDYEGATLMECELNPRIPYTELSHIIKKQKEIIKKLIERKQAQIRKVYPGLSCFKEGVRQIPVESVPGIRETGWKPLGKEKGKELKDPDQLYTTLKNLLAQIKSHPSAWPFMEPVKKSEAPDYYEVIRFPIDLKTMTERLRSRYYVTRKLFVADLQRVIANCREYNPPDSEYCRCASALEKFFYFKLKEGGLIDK
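qHTS, 1536-well. 20nM enzyme, pH 7.5 HEPES/EDTA/Tween-20 buffer; 15 min compound preinc., RT. Start: 75uM H3(1-25), 70uM AcCoA, 50uM ThioGlo1. Read Ex340/Em540 at t=0 (autofluorescence flag) and t=20 min.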
PLK1 PBD block = qHTS for Inhibitors of PLK1-PDB (polo-like kinase 1 - polo-box domain): Primary Screen. Potency, µM, for inactives: max response, negative = inhibition, hits mostly inhibitors. AID 720504, 2013. 2.8% of 360,000 active. Serine/threonine-protein kinase PLK1 (Homo sapiens), P53350. Plk1 PBD binding of FITC phosphopeptide, fluorescence polarization; note: series mostly up to about 57 µM; % is set by controls: 0 for no effect and ±100 for the full control effect; nearly all actives have a fitted effect of over 65% in size
VDR inhibitor = Inhibitors of the vitamin D receptor (VDR): qHTS; Potency, µM, without a hit: max response, negative = inhibition, hits mostly inhibitors; Vitamin D3 receptor (Homo sapiens), P11473; 0.93% of 400,000 active; VDR-SRC2-3 peptide fluorescence polarization, 2 h; note: % is set by controls: 0 for no effect and ±100 for the full control effect
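Measured by FP: displacement of SRC2-3 coactivator peptide from VDR by library compounds, following a two-hour ambient incubation.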
VDR confirm = qHTS for Inhibitors of the vitamin D receptor (VDR): Hit Validation in Primary Screen | shares compounds with VDR inhibitor | VDR-coactivator inhibition assay, qHTS confirmation | Potency, µM, most hits filed as inhibitors | 89% of 840 active
VDR FP fluor = qHTS for Inhibitors of the vitamin D receptor (VDR): Hit Validation using a Fluorescein Assay | Potency, µM (titrated, usually from 57.1 µM), inactives show top-dose activity change, negative = inhibition, most hits filed as inhibitors | shares compounds with VDR inhibitor | VDR-coactivator binding, fluorescein fluorescence polarization | AID 602200, 2012 | 48% of 840 active
VDR bla = qHTS for Inhibitors of the vitamin D receptor (VDR): Hit Validation using a Beta-Lactamase Assay | shares compounds with VDR inhibitor | VDR beta-lactamase reporter cells, FRET ratio; cells co-treated with VDR agonist LG190178 | Potency, µM (highest dose often 46.1 µM), without a hit: at the top dose activity change, negative = inhibition, actives largely listed as inhibitors | 23% of 840 active | AID 602202, 2012; note: % is set by controls: 0 for no effect and ±100 for the full control effect
VDR viability = qHTS for Inhibitors of the vitamin D receptor (VDR): Hit Validation using a Cytotoxicity Assay; AID 602204, 2012; Potency, µM (top dose mostly 48.3 µM), without a hit: at the highest dose activity change, negative = cytotoxicity, hits mostly cytotoxic; cytotoxicity counter-screen, cell viability, qHTS; 18% of 840 active; shares compounds with VDR inhibitor;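 note: plate controls were DMSO for no effect and high-concentration cycloheximide for full effect; nearly all actives have a fitted effect of over 75% in size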
* = called active by the depositor. Unless noted, calls come from the whole dose curve; as a rule, active = well fitted curve in the direction sought with a large enough effect; inconclusive = small, poorly fitted or top-dose-only effect, or another doubt; inactive = no such curve, though single readings can be large; an effect the other way counts as inactive or inconclusive. Potency is the fitted concentration of half-maximal effect.

Results for CNC(=O)CN1C(=O)c2cccc3cccc1c23 ?
PTAP TSG101 blk: -1%; USP1-UAF1 inh: -11%; GCN5L2 inh: -7%; PLK1 PBD block: 5%; VDR inhibitor: 0%

How did COC(=O)CC1C(=O)NCCN1C(=O)c1ccccc1 (stereo unspecified) do in these assays?
PTAP TSG101 blk: -7%; USP1-UAF1 inh: -4%; GCN5L2 inh: -21%; PLK1 PBD block: 3%; VDR inhibitor: 3%

What do the screens show for `COc1cc(OC)cc(C(=O)NCC2CCCO2)c1` (stereo unspecified)?
PTAP TSG101 blk: -7%; USP1-UAF1 inh: -19%; GCN5L2 inh: -9%; PLK1 PBD block: 0%; VDR inhibitor: -13%

Results for Cc1ccc2nc(COc3cccc(NC(=O)COc4ccc(F)cc4)c3)cc(=O)n2c1 ?
USP1-UAF1 inh: inconclusive; GCN5L2 inh: 0%; VDR inhibitor: 5%

Results for [O-]/[N+](=C\c1ccncc1)c1ccc(Br)cc1 ?
PTAP TSG101 blk: 0%; USP1-UAF1 inh: -7%; GCN5L2 inh: -11%; PLK1 PBD block: 21µM*; VDR inhibitor: 45µM*; VDR confirm: 9.5*; VDR FP fluor: inconclusive; VDR bla: 6%; VDR viability: 2%

What do the screens show for `O=C(/C=C/c1ccc([N+](=O)[O-])cc1)c1cccs1`?
PTAP TSG101 blk: -8%; USP1-UAF1 inh: -18%; GCN5L2 inh: -5%; PLK1 PBD block: inconclusive; VDR inhibitor: inconclusive; VDR confirm: inconclusive; VDR FP fluor: 7.1µM*; VDR bla: inconclusive; VDR viability: -9%

How did COc1ccc([N+](=O)[O-])c(S(=O)(=O)c2ccccc2)n1 do in these assays?
PTAP TSG101 blk: 0%; USP1-UAF1 inh: -16%; GCN5L2 inh: -2%; PLK1 PBD block: 9.5µM*; VDR inhibitor: 32µM*; VDR confirm: 15*; VDR FP fluor: inconclusive; VDR bla: 18µM*; VDR viability: 16µM*

How did Cc1nc2c3cc(F)ccc3n(Cc3ccccc3)c2s1 do in these assays?
PTAP TSG101 blk: -1%; USP1-UAF1 inh: -17%; GCN5L2 inh: -4%; PLK1 PBD block: -26%; VDR inhibitor: 50µM*; VDR confirm: inconclusive; VDR FP fluor: inconclusive; VDR bla: inconclusive; VDR viability: 23%

Results for O=C1Nc2ccccc2/C1=C/C(=O)c1cccs1 ?
PTAP TSG101 blk: -2%; USP1-UAF1 inh: -22%; GCN5L2 inh: -22%; PLK1 PBD block: 17µM*; VDR inhibitor: inconclusive; VDR confirm: 11*; VDR FP fluor: 10µM*; VDR bla: inconclusive; VDR viability: 18%

What do the screens show for `NC(Cc1ccc(Cl)cc1)C(=O)O` (stereo unspecified)?
GCN5L2 inh: 0%; VDR inhibitor: 2%

Results for COc1ccc(C(=O)Oc2ccc(C(=S)N3CCOCC3)cc2)cc1 ?
PTAP TSG101 blk: -6%; USP1-UAF1 inh: -23%; GCN5L2 inh: -19%; PLK1 PBD block: 11µM*; VDR inhibitor: 71µM*; VDR confirm: 27*; VDR FP fluor: 25µM*; VDR bla: 5%; VDR viability: -3%

How did O=C(O)c1cc(/C=C/C(=O)c2cc(F)ccc2O)c2c(c1)COCO2 do in these assays?
PTAP TSG101 blk: -2%; USP1-UAF1 inh: -16%; GCN5L2 inh: -1%; PLK1 PBD block: inconclusive; VDR inhibitor: 25µM*; VDR confirm: 6.7*; VDR FP fluor: inconclusive; VDR bla: 27%; VDR viability: inconclusive

Results for Cc1c(NC(=O)c2ccc(Br)o2)cccc1-c1nc2ccccc2o1 ?
USP1-UAF1 inh: inconclusive; GCN5L2 inh: -1%; VDR inhibitor: -1%

Results for Clc1ccc(Cl)c(-c2nn3c(COc4ccccc4)nnc3s2)c1 ?
PTAP TSG101 blk: -3%; USP1-UAF1 inh: -16%; GCN5L2 inh: -23%; PLK1 PBD block: 5.3µM*; VDR inhibitor: inconclusive; VDR confirm: 11*; VDR FP fluor: 7.1µM*; VDR bla: -15%; VDR viability: -27%

What do the screens show for `O=C(NCCc1csc(-c2cccc(F)c2)n1)c1ccco1`?
PTAP TSG101 blk: -1%; USP1-UAF1 inh: -16%; GCN5L2 inh: -1%; PLK1 PBD block: -12%; VDR inhibitor: 7%

Results for CN1CCN(c2ccnc(-c3ccccc3C(F)(F)F)n2)CC1 ?
GCN5L2 inh: -6%; VDR inhibitor: -19%

Results for O=C(O)CCC(=O)NNC(=O)c1ccc(-c2ccccc2)cc1 ?
PTAP TSG101 blk: 0%; USP1-UAF1 inh: -10%; GCN5L2 inh: -4%; PLK1 PBD block: 3%; VDR inhibitor: 12%

How did O=C(CC1N=C2c3ccccc3N=C(SCc3ccccc3Cl)N2C1=O)NCCc1ccccc1 (stereo unspecified) do in these assays?
USP1-UAF1 inh: inconclusive; GCN5L2 inh: -13%; VDR inhibitor: 9%

Results for COc1ccc(NC(=O)N[C@H]2CC[C@@H](CC(=O)NC3CCC3)O[C@@H]2CO)cc1 ?
PLK1 PBD block: -5%

Results for CCOC(=O)C1CCCN(c2nc3c(S(=O)(=O)c4ccc(CC)cc4)nnn3c3ccsc23)C1 (stereo unspecified) ?
USP1-UAF1 inh: inconclusive; GCN5L2 inh: -4%; VDR inhibitor: -10%

Results for COc1ccc(C2CC(c3cccs3)=NN2C(=O)CSc2nc(=O)n3cc(C)ccc3n2)cc1 (stereo unspecified) ?
PTAP TSG101 blk: -1%; USP1-UAF1 inh: -26%; GCN5L2 inh: -17%; PLK1 PBD block: -1%; VDR inhibitor: -18%
